Screening results from PubChem.
GBA activity up – glucocerebrosidase activity enhancement; activation, % at 10 µM; L444P Gaucher fibroblasts, 4-MU-glucoside fluorescence, 3 days; hit rate 0.44% among 30,000; in the data active = activation above about 65%;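 note: 0% = vehicle wells and 100% = positive control wells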
Target sequence (P04062 whole entry L483P): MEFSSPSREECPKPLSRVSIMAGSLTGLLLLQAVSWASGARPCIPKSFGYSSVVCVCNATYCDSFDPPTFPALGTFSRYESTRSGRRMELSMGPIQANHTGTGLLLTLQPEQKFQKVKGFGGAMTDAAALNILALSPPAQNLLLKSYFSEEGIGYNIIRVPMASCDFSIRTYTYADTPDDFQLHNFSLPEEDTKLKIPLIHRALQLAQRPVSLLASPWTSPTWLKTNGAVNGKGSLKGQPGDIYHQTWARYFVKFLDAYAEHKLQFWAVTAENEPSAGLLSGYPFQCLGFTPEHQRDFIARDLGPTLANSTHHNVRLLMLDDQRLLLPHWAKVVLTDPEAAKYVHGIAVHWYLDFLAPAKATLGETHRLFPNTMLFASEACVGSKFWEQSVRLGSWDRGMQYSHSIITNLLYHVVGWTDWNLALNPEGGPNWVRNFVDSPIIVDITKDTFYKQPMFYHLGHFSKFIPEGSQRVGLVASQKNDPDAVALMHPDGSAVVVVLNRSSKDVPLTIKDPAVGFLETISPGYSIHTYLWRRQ
* hit, by the source's call. Many of the other results were omitted from the sample, so hits are more common in it than they were.

Screening COc1ccc(-c2c3c(=O)n(C)c(=O)n(C)c3cn2C2CCCCC2)cc1 returned GBA activity up -4.0.
Screening CCn1c(=N)c(C(N)=O)cc2c(=O)n3cccc(C)c3nc21 returned GBA activity up -38.7.
`Clc1ccc(C2=Nn3c(nnc3-c3cccnc3)SC2)s1` gave GBA activity up -14.3.
For COc1ccc(-c2nsc3c(N4CCN(S(=O)(=O)c5ccccc5)CC4)ncnc23)cc1 the results were GBA activity up 0.5.
`CCOC(=O)C1=C(c2ccccc2)N2CCN=C2S1` gave GBA activity up -30.2.
Screening CC(=O)c1cccc(NC(=O)C=C(C)C)c1 returned GBA activity up 0.6.
For O=C(Nc1ccccc1N1CCOCC1)c1ccc2ccccc2n1 the results were GBA activity up 19.8.
For CNc1cccccc1=S the results were GBA activity up -1.0.
Screening Cc1ccccc1OCC(=O)N(Cc1cccs1)C1CCS(=O)(=O)C1 (configuration not stated) returned GBA activity up 146.7*.
Screening COc1ccccc1N1CCN(C(=O)c2cc(-c3cccc(Cl)c3)on2)CC1 returned GBA activity up -13.9.
For O=C1c2oc3ccc(Cl)cc3c(=O)c2C(c2ccccn2)N1CCCN1CCOCC1 (configuration not stated) the results were GBA activity up 1.3.
For CC(CS(=O)(=O)c1cccc2cccnc12)N1CCCCC1 (configuration not stated) the results were GBA activity up 107.8*.
For Cc1nc2c(cnn2-c2ccc(Cl)cc2)c(=O)n1-c1ccc2c(c1)OCCO2 the results were GBA activity up -18.8.
`CCOc1ccccc1NC(=O)c1c(NC(=O)CNCc2ccco2)sc2c1CCC2` gave GBA activity up -31.8.
CCCCNC(=O)C1CCCN1C(=O)Nc1cccc(OC)c1 (configuration not stated) was read as GBA activity up 73.4*.
O=C1c2ccccc2C(=O)N1CCCc1nc(-c2ccccn2)no1 was read as GBA activity up -3.7.
`O=C(CN1CCN(c2ccc(F)cc2)CC1)OCc1ccccc1` gave GBA activity up -10.2.
CCc1nc(SCC(=O)Nc2ccc3c(c2)OCCO3)c2oc3ccccc3c2n1 was read as GBA activity up -131.4.
O=C(O)c1ccc2c(c1)CC(c1ccccc1)OC2=O (configuration not stated) was read as GBA activity up -20.7.
For COC(=O)c1ccc2c(=O)n(CCCN3CCCC3=O)c(=S)[nH]c2c1 the results were GBA activity up -7.4.
Screening COc1cccc(-n2nnc3c(=O)n(Cc4ccccc4Cl)cnc32)c1 returned GBA activity up 25.5.
Screening CCOc1ccccc1-n1c(SCC(=O)N2CCOCC2)nnc1-c1ccccn1 returned GBA activity up -3.7.
CCN1CCN(CCCNC(=O)c2cc3cc4ccc(OC)cc4nc3o2)CC1 was read as GBA activity up 93.7*.
`C=CCSC1=N/C(=C\c2ccsc2)C(=O)S1` gave GBA activity up 401.6*.
Screening CCOC(=O)c1c(C)n(C)c2ccc(OC(C)C(=O)OC)cc12 (configuration not stated) returned GBA activity up 72.2*.
`COc1ccccc1NC(=O)C1=C(C)Nc2nnnn2C1c1ccncc1` (configuration not stated) gave GBA activity up -12.6.
CCOc1cc2[nH]c(=O)n(CCCCC(=O)NC3CCCCC3)c(=O)c2cc1OCC was read as GBA activity up 8.1.
For Cc1cc(C)cc(NC(=O)CN(C)S(=O)(=O)c2cccc3nsnc23)c1 the results were GBA activity up -40.1.
Screening CCOC(=O)N1CCN(C(=O)c2ccc3c(=O)n(Cc4ccc(OC)cc4)c(=S)[nH]c3c2)CC1 returned GBA activity up -34.8.
For N#Cc1ccc(CSc2nnc(-c3cnccn3)o2)cc1 the results were GBA activity up -20.2.
`CC(C)(C)N1C(=O)c2ccc(C(=O)O)cc2C1=O` gave GBA activity up 7.3.
COc1ccc(-c2csc(/C(C#N)=C(\O)CSc3nccn3C)n2)cc1OC was read as GBA activity up -1.1.
Screening O=c1[nH]c(Cn2nnc(-c3ccccc3)n2)nc2scc(-c3ccccc3)c12 returned GBA activity up 8.0.
CN(CC(=O)NCCN1CCN(Cc2ccccc2)CC1)S(=O)(=O)c1cccc2nsnc12 was read as GBA activity up 16.7.
For COCCNC(=O)C(c1ccccc1)N(CCOC)C(=O)Cn1nnc2ccccc21 (configuration not stated) the results were GBA activity up -7.0.
For Cc1cc(C)nc(-n2nc(C)cc2Nc2ccccc2)n1 the results were GBA activity up 1.0.
`CCOC(=O)N1CCN(C(=O)c2cc(-n3cnnc3)ccc2Cl)CC1` gave GBA activity up -22.6.
`O=C1CCC(=O)N1CCCCCc1nc(-c2ccccc2)no1` gave GBA activity up -4.4.
`Cc1ccccc1CS(=O)(=O)Cc1ccc(C(=O)NCCCN2CCCC2=O)o1` gave GBA activity up 13.4.
`Cn1c(=O)n(CCc2ccccc2)c(=O)c2c1nc1n2CCN1c1ccccc1` gave GBA activity up 36.3.
`CC1CN(c2ccc(Oc3ccccc3)cc2)c2nc3c(c(=O)[nH]c(=O)n3C)n2C1` (configuration not stated) gave GBA activity up -1.3.
Screening O=C(NCCCN1CCCC1=O)c1ccc2c(=O)n(Cc3ccco3)c(=S)[nH]c2c1 returned GBA activity up 115.3*.
CCOc1ccc(N2C(=O)CC(N3CCN(c4ccccc4F)CC3)C2=O)cc1 (configuration not stated) was read as GBA activity up -9.9.
For CC(=O)Nc1cccc(NC(=O)C2CCCN2C(=O)Nc2ccc(C)cc2)c1 (configuration not stated) the results were GBA activity up 80.4*.
Cn1nc(C(=O)OCCN2C(=O)c3ccccc3C2=O)c2ccccc2c1=O was read as GBA activity up -10.7.
Screening Cc1ccc(-c2csc3ncnc(Sc4nnc(CN5CCCCCC5=O)o4)c23)cc1 returned GBA activity up -6.5.
Nc1nonc1-c1noc(CCCCCN2C(=O)c3ccccc3C2=O)n1 was read as GBA activity up 479.4*.
`O=C(NCc1cccc(F)c1)C1CCN(S(=O)(=O)Cc2ccccc2)CC1` gave GBA activity up -5.4.
Screening O=C(Nc1ccc(O)c(C(=O)O)c1)c1ccc2c(c1)C(=O)N(CC1CCCO1)C2=O (configuration not stated) returned GBA activity up -2.1.
`Cc1nc(NC(=O)c2ccccc2)sc1-c1csc(NCc2ccco2)n1` gave GBA activity up 0.7.
For CCOc1ccccc1-n1c(SCC(=O)N(CC)CC)nnc1-c1ccccn1 the results were GBA activity up -0.1.
For CC1=C(C(=O)Nc2cccnc2)C(c2ccccn2)n2nnnc2N1 (configuration not stated) the results were GBA activity up 27.4.
For CC(C)OC(=O)CSc1nnc(-c2cccnc2)n1N the results were GBA activity up 67.3*.
For CC(NC(=O)OC1CCCCC1)N1C(=O)C2C3C=CC(C3)C2C1=O (configuration not stated) the results were GBA activity up -4.7.
`CC1CCN(c2oc(-c3cccc4ccccc34)nc2C#N)CC1` gave GBA activity up -16.6.
For CCOC(=O)c1c(C)n(C)c2cc(Br)c(C(=O)OC)cc12 the results were GBA activity up -11.4.
Screening COCc1nnc(NC(=O)c2ccc(S(=O)(=O)N(C)C3CCCCC3)cc2)o1 returned GBA activity up 78.8*.
For CCCN1Cc2cccc(C(=O)Nc3ccc(N4CCN(CC)CC4)cc3)c2C1=O the results were GBA activity up -3.2.
